Sampled rows, rich in hits. Any-hit rate of the full collection: about 10%.
RORgamma inh: ROR gamma (mouse) transcription inhibition. P51450. Drosophila S2 Gal4-RORgamma UAS-luciferase reporter, 20 h. Potency, µM (doses to about 53.6 µM), for the others: at the highest dose activity change, negative = inhibition, usual class: inhibitors. actives 5.4% (n = 310,000); also: % is scaled to controls: 0 for no effect and ±100 for the full control effect; nearly all actives have a fitted effect of over 60% in size
Target sequence (P51450 whole entry, looked up, the tested form may be a part): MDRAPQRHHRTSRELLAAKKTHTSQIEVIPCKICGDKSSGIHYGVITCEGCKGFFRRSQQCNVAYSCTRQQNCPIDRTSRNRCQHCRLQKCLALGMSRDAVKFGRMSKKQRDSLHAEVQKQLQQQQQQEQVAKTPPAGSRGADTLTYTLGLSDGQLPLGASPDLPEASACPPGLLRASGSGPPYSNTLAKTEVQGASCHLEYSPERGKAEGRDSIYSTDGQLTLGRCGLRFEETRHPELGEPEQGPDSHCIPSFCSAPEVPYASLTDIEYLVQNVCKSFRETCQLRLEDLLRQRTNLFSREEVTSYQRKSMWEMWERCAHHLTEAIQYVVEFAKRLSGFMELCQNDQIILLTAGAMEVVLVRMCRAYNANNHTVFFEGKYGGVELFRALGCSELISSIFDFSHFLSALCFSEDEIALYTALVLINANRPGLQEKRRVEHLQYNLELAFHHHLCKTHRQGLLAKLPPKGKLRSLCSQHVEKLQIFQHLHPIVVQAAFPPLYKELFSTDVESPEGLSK
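ROR gamma transcriptional activity was tracked as Gal4-UAS luciferase output in stably transfected Drosophila Schneider cells, with compound added 1 hr before 700 uM copper sulfate induction and a 20 hr ambient-temperature incubation.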
VP16 counter: counter-screen for ROR gamma inhibitors: Gal4-VP16 reporter; Drosophila S2 Gal4-VP16 UAS-luciferase, luminescence, 20 h; Potency, µM (top dose mostly 53.6 µM), for the others: at the top dose activity, negative = inhibition, hits mostly inhibitors; actives 3.5% (n = 310,000); AID 2546;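 also: Gal4-VP16 expression switched on by copper sulfate through the metallothionein promoter; % is scaled to controls: 0 for no effect and ±100 for the full control effect; nearly all actives have a fitted effect of over 50% in size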
SW480 rereplic: induces DNA re-replication in SW480 colon adenocarcinoma cells; SW480 DNA re-replication, Hoechst DNA content imaging, 48 h; actives 1.8% (n = 340,000); Potency, µM (highest dose often 46.1 µM), for the others: at the highest dose re-replication activation, usual class: activators; also: % of control where 0% means no effect; nearly all actives have a fitted effect of over 55% in size
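SW480 cells exposed to compounds for 48 hr at 37 C, 5% CO2, then Hoechst-stained 40 min. Nuclear DNA content imaged by fluorescence scanning (405 nm excitation, 500-530 nm emission); re-replication scored as increased high-intensity nuclei.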
MCF10A rerep: inducers of DNA re-replication in MCF 10A breast cells. MCF 10A DNA re-replication, Hoechst nuclear intensity, 48 h. Potency, µM (doses to about 46.1 µM), for inactives: at the highest dose activity, positive = re-replication, usual class: activators. actives 2.9% (n = 350,000). AID 624296; also: % of control where 0% means no effect; nearly all actives have a fitted effect of over 50% in size
KB-3-1 cytotox: KB-3-1 parental cell cytotoxicity; KB-3-1 viability, CellTiter-Glo ATP luminescence, 72 h; Potency, µM (top dose mostly 46.1 µM), most hits filed as cytotoxic; actives 1.4% (n = 400,000); also: % is scaled to controls: 0 for no effect and ±100 for the full control effect; nearly all actives have a fitted effect of over 60% in size
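Multi-concentration cytotoxicity screen in KB-3-1 cells grown in DMEM lacking phenol red with 10% FBS. After 72 h at 37 °C with compound, ATP-dependent luminescence was recorded.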
KB-V1 cytotox: KB-V1 MDR subline cytotoxicity. AID 1347076. actives 3.4% (n = 400,000). Potency, µM (highest dose often 46.1 µM), usual class: cytotoxic. KB-V1 MDR cells viability, CellTiter-Glo, 72 h; also: % is scaled to controls: 0 for no effect and ±100 for the full control effect; nearly all actives have a fitted effect of over 60% in size
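Cytotoxicity via CellTiter-Glo luminescence after 72 h compound exposure at 37 degrees C. Cells: drug-selected KB-V1 line, DMEM phenol-red free plus 10% FBS. Compounds tested at multiple concentrations; normalized data fitted to concentration-effect curves.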
Starred values were filed as active, the others as inactive; i = inactive; ? = inconclusive; nt = no result shown; [ ] = dose if it differs, or a comment. Calls follow the shape of the dose curve; as a rule, active = well fitted curve in the direction sought with a large enough effect; inconclusive = small, poorly fitted or top-dose-only effect, or another doubt; inactive = no such curve, though single readings can be large; an effect the other way counts as inactive or inconclusive. Potency is read from the fitted curve at half-maximal effect.

SMILES | RORgamma inh | VP16 counter | SW480 rereplic | MCF10A rerep | KB-3-1 cytotox | KB-V1 cytotox
Cc1ccc(NC(=O)/C=C/c2ccc3c(c2)OCO3)nc1 | 30.0% | -14.0% | nt | ? | 7.31µM* | i
CCSc1nnc([C@H](Cc2c[nH]c3ccccc23)NC(=O)OC(C)(C)C)o1 | ? | 2.2% | 3.1% | 431.7%[0.0737 µM] | i | ?
Cc1ccsc1CCN1C(=O)N(c2ccc(F)cc2)C(=O)C1CC(=O)Nc1ccccc1 (stereo unspecified) | nt | nt | nt | nt | i | i
O=c1[nH]c(N/N=C\c2ccc(F)cc2)nc2ccccc12 | 10µM* | -25.1% | -4.0% | -1.1% | i | i
COc1ccc2ncnc(NCc3cccs3)c2c1-c1ccc2c(c1)OCO2 | nt | nt | nt | nt | ? | i
COC(=O)c1[nH]c2ccccc2c1NC(=O)CNC1CCCCC1 | 18.5% | -3.1% | -2.2% | ? | i | 18.4µM*
O=C(CN1C(=O)COc2ccc(S(=O)(=O)N3CCCCCC3)cc21)N1CCN(c2ccc(Cl)cc2)CC1 | nt | nt | nt | nt | i | ?
Cc1cccc(NC(=O)CCS(=O)(=O)c2cc(Br)cc3c2N(C(=O)C2CC2)CC3)c1 | nt | nt | nt | nt | i | i
Cc1nc2ccccn2c1C(=O)CSc1ccccc1Cl | -16.5% | 1.6% | -9.3% | 13.4% | ? | 16.4µM*
S=C(Nc1ccccn1)c1ccccn1 | 7.08µM* | 3.16µM* | ? | ? | ? | ?
COc1ccccc1NC(=O)Nc1nnc(C(C)c2ccccc2)s1 (stereo unspecified) | 37.0% | 14.4% | ? | 23.1µM* | i | i
O=C(N/N=C\c1ccc[nH]1)c1cncc(Br)c1 | 2.82µM* | 5.62µM* | -5.1% | -3.9% | i | ?
O=S(=O)(c1ccc(Cl)cc1)N1CCOCC1 | nt | nt | nt | nt | i | i
COc1ccc(-c2cc3c(=O)n(CC(=O)Nc4cc(C)ccc4C)ccn3n2)cc1 | nt | nt | nt | nt | i | i
CCOC(=O)C1CCCN(C/C(O)=C(\C#N)c2nc(-c3ccc(Cl)cc3)cs2)C1 (stereo unspecified) | 22.4µM* | ? | 0.4% | -1.7% | i | i
CN(C)CC1CCC/C(=C\c2ccc(OC(=O)c3ccc(Cl)cc3)cc2)C1=O (stereo unspecified) | nt | nt | ? | ? | ? | 20.6µM*
COCc1c(Br)c(C)nc(OCC(=O)N/N=C/c2ccc(C)o2)c1C#N | -14.8% | -8.1% | 7.9% | 0.731µM* | i | ?
CCOc1ccc(NC(=O)c2ccco2)cc1 | -9.3%[0.365 µM] | nt | -1.7% | 5.7% | i | i
N#C/C(=C\c1ccc(O)c(Br)c1)C(=O)NCc1ccccc1 | 33.1% | 2.6% | 8.2µM* | 20.6µM* | i | i
O=C(Nc1nc(-c2ccc(Cl)cc2)cs1)NC1CCCCC1 | 44.8% | ? | nt | ? | ? | 13µM*
CCCCCN(C(=O)NC(=O)Nn1cnnc1)S(C)(=O)=O | -1.7% | 2.4% | -1.9% | 24.1% | i | i
O=C(C[n+]1ccc(C(=O)c2ccccc2)cc1)Nc1cccc([N+](=O)[O-])c1 | nt | nt | nt | nt | i | i
O=C(Nc1ccc(F)cc1)NC1CCN(Cc2ccccc2)CC1 | 2.6% | -4.7% | 3.1% | 3.7% | i | i
CCOc1ccc2nc(NC(=O)c3ccco3)sc2c1 | ? | ? | 6.8% | -10.5% | i | ?
COc1ccccc1NC(=O)CSC1CC(=O)N(c2ccc3c(c2)OCO3)C1=O (stereo unspecified) | 5.62µM* | 5.01µM* | -1.1% | -1.1% | i | i
SMILES | RORgamma inh | VP16 counter | SW480 rereplic | MCF10A rerep | KB-3-1 cytotox | KB-V1 cytotox
CCN(CC(=O)Nc1ccc(NC(C)=O)cc1)C(=O)CSc1ncnc2sc(C)c(C)c12 | nt | nt | 4.4% | 18.0% | i | i
CN(C)CCCN(C(=O)CCS(=O)(=O)c1ccccc1)c1nc2cc3c(cc2s1)OCO3 | 11.2µM* | 15.8µM* | ? | 5.17µM* | ? | ?
COC(=O)c1sccc1N/N=C/c1cccc(Oc2ccccc2)c1 | -7.2% | ? | 12.7% | ? | i | i
CCc1ccccc1NC(=O)N1CCN(Cc2nc3ccc(C)cc3o2)CC1 | nt | nt | nt | nt | i | i
c1nc(NCc2ccc3c(c2)OCO3)c2[nH]cnc2n1 | nt | nt | nt | nt | i | i
C=CCNc1nc(-c2ccc(OC)cc2OC)cs1 | 9.1% | 17.8µM* | 1.9% | 0.8% | i | ?
CCCCCC(=O)Nc1nnc(CCc2ccccc2)s1 | 12.6µM* | ? | -1.2% | -0.5% | i | i
O=C(OC(c1ccc(NS(=O)(=O)c2ccccc2)cc1)(C(F)(F)F)C(F)(F)F)c1ccccc1 | 14.1µM* | ? | ? | 18.4µM* | ? | i
CCOC(=O)c1sc(NC(=O)c2cccc(S(=O)(=O)N3CCc4ccccc43)c2)c(C#N)c1C | ? | 5.62µM* | -0.8% | 18.7% | 20.6µM* | i
COc1ccc(-c2csc(NC(=S)NC(=O)c3ccccc3)n2)cc1Br | -0.2% | 3.0% | -9.3% | ? | i | i
CCS(=O)(=O)N1CCC(C(=O)NC2CCCCC2)CC1 | -19.8% | -0.1% | -4.8% | ? | i | i
Cc1nc(COC(=O)c2ccc(CO)cc2)cs1 | -11.6% | -8.6% | 2.5% | 1.5% | i | i
CC1=C2C(=CO[C@H](C)[C@H]2C)C(=O)C(C(=O)O)=C1O | 8.2% | -0.7% | nt | nt | nt | nt
CCOc1cc(/C=C2\SC(=N)N(c3nonc3N)C2=O)ccc1OCCN1CCOCC1 | 3.16µM* | ? | 18.3% | 9.4% | i | i
O=C(Nc1nc2n(n1)C(c1ccc(F)cc1)C=C(c1ccc(Cl)cc1)N2)c1ccco1 (stereo unspecified) | nt | nt | nt | nt | i | i
COC(=O)C[C@@H]1CC[C@@H](NS(=O)(=O)c2ccc(OC)cc2)[C@@H](CO)O1 | nt | nt | nt | nt | i | i
COc1cccc(C(=O)Nc2ccc3nc(SCCOc4ccccc4)sc3c2)c1 | nt | nt | nt | nt | i | i

Screening data deposited in PubChem BioAssay by National Center for Advancing Translational Sciences (NCATS).
